In all, about 5,500 compounds went through this assay and about 2,000 (36%) were called active. Not shown: some 18% with an inconclusive outcome. Cut-off read from the data, not from the text of the source: active = normalized growth mostly below about 0.91 (no sharp cut-off); inconclusive = no clear call, values can overlap the other calls; inactive = mostly above about 0.92. The list shows a part of the results.
Assay: chemical genetic growth profiling, strain panel (AID 1159580);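 note: tested at 20 µM; growth read once vehicle control cultures reached saturation at 30 °C; 1 = growth at the plate median or of vehicle wells; lower values mean less growth of the strain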
Settings: growth OD

Measured: normalized growth

CC(C)=CCc1c(O)cc2oc(C)cc(=O)c2c1O
inactive: S. cerevisiae deletion strains, locus YJR066W, strain TOR1, hits give low values 0.941 | S. cerevisiae deletion strains, locus YJR075W, strain HOC1, hits give low values 1.03 | S. cerevisiae deletion strains, locus YKL009W, strain mrt4, hits give low values 0.974 | S. cerevisiae deletion strains, locus YKL068W, hits give low values 0.982 | S. cerevisiae deletion strains, locus YKL085W, strain MDH1 (second series), hits give low values 0.983 | S. cerevisiae deletion strains, locus YKL085W, strain MDH1, hits give low values 0.983 | S. cerevisiae deletion strains, locus YKL160W, strain elf1, hits give low values 0.963 | S. cerevisiae deletion strains, locus YKL190W, strain CNB1, hits give low values 1 | S. cerevisiae deletion strains, locus YKR026C, strain gcn3, hits give low values 0.977 | S. cerevisiae deletion strains, locus YKR091W, strain srl3, hits give low values 0.98 | S. cerevisiae deletion strains, locus YLL001W, strain dnm1, hits give low values 0.964 | S. cerevisiae deletion strains, locus YLL026W, hits give low values 0.981 | S. cerevisiae deletion strains, locus YLL041C, strain sdh2, hits give low values 0.979 | S. cerevisiae deletion strains, locus YLR027C, strain aat2, hits give low values 0.983 | S. cerevisiae deletion strains, locus YLR039C, strain RIC1, hits give low values 0.834 | S. cerevisiae deletion strains, locus YLR058C, strain SHM2, hits give low values 0.966 | S. cerevisiae deletion strains, locus YLR102C, strain apc9, hits give low values 0.987 | S. cerevisiae deletion strains, locus YLR221C, strain rsa3, hits give low values 0.95 | S. cerevisiae deletion strains, locus YLR258W, strain gsy2, hits give low values 0.97 | S. cerevisiae deletion strains, locus YLR268W, strain sec22, hits give low values 0.939 | S. cerevisiae deletion strains, locus YLR320W, strain mms22, hits give low values 0.961 | S. cerevisiae deletion strains, locus YLR330W, strain CHS5, hits give low values 0.937 | S. cerevisiae deletion strains, locus YLR342W, strain FKS1, hits give low values 0.974 | S. cerevisiae deletion strains, locus YLR357W, strain rsc2, hits give low values 0.913 | S. cerevisiae deletion strains, locus YLR370C, strain arc18, hits give low values 0.996 | S. cerevisiae deletion strains, locus YLR371W, strain rom2, hits give low values 0.957 | S. cerevisiae deletion strains, locus YLR384C, strain iki3, hits give low values 0.976 | S. cerevisiae deletion strains, locus YLR418C, strain cdc73, hits give low values 0.898 | S. cerevisiae deletion strains, locus YML016C, strain PPZ1, hits give low values 0.997 | S. cerevisiae deletion strains, locus YML032C, strain rad52, hits give low values 0.907 | S. cerevisiae deletion strains, locus YML120C, strain ndi1, hits give low values 0.98 | S. cerevisiae deletion strains, locus YML124C, strain tub3, hits give low values 0.985 | S. cerevisiae deletion strains, locus YMR058W, strain fet3, hits give low values 0.946 | S. cerevisiae deletion strains, locus YMR078C, strain ctf18, hits give low values 0.994 | S. cerevisiae deletion strains, locus YMR125W, strain sto1, hits give low values 0.981 | S. cerevisiae deletion strains, locus YMR129W, hits give low values 0.98 | S. cerevisiae deletion strains, locus YMR205C, strain PFK2, hits give low values 0.954 | S. cerevisiae deletion strains, locus YMR223W, strain ubp8, hits give low values 0.931 | S. cerevisiae deletion strains, locus YMR231W, strain pep5, hits give low values 0.981 | S. cerevisiae deletion strains, locus YMR263W, strain SAP30, hits give low values 0.992 | S. cerevisiae deletion strains, locus YNL067W, strain RPL9B, hits give low values 1.01 | S. cerevisiae deletion strains, locus YNL071W, strain lat1, hits give low values 0.975 | S. cerevisiae deletion strains, locus YNL153C, strain GIM3, hits give low values 0.932 | S. cerevisiae deletion strains, locus YNL183C, strain NPR1, hits give low values 0.91 | S. cerevisiae deletion strains, locus YNL209W, strain ssb2, hits give low values 0.996 | S. cerevisiae deletion strains, locus YNL233W, strain BNI4, hits give low values 0.926 | S. cerevisiae deletion strains, locus YNL248C, strain rpa49, hits give low values 0.968 | S. cerevisiae deletion strains, locus YNL250W, strain rad50, hits give low values 0.993 | S. cerevisiae deletion strains, locus YNL271C, strain bni1, hits give low values 0.98 | S. cerevisiae deletion strains, locus YNL298W, strain CLA4, hits give low values 0.954 | S. cerevisiae deletion strains, locus YNL307C, strain MCK1, hits give low values 0.989 | S. cerevisiae deletion strains, locus YNL322C, strain KRE1 (second series), hits give low values 0.964 | S. cerevisiae deletion strains, locus YNR049C, strain mso1, hits give low values 0.964 | S. cerevisiae deletion strains, locus YNR052C, strain pop2, hits give low values 1 | S. cerevisiae deletion strains, locus YOL012C, strain htz1 1.24 | S. cerevisiae deletion strains, locus YOL147C, strain pex11, hits give low values 0.954 | S. cerevisiae deletion strains, locus YOR001W, strain rrp6, hits give low values 0.981 | S. cerevisiae deletion strains, locus YOR061W, strain CKA2, hits give low values 0.955 | S. cerevisiae deletion strains, locus YOR069W, strain VPS5, hits give low values 0.987 | S. cerevisiae deletion strains, locus YOR070C, strain gyp1, hits give low values 0.983 | S. cerevisiae deletion strains, locus YOR080W, strain dia2, hits give low values 1 | S. cerevisiae deletion strains, locus YOR083W, strain WHI5, hits give low values 0.947 | S. cerevisiae deletion strains, locus YOR106W, strain vam3, hits give low values 0.934 | S. cerevisiae deletion strains, locus YOR136W, strain idh2, hits give low values 0.979 | S. cerevisiae deletion strains, locus YOR144C, strain elg1, hits give low values 0.965 | S. cerevisiae deletion strains, locus YOR231W, strain MKK1, hits give low values 0.958 | S. cerevisiae deletion strains, locus YOR265W, strain rbl2, hits give low values 0.971 | S. cerevisiae deletion strains, locus YOR270C, strain vph1, hits give low values 1.08 | S. cerevisiae deletion strains, locus YOR290C, strain snf2, hits give low values 0.939 | S. cerevisiae deletion strains, locus YOR316C, strain cot1, hits give low values 0.997 | S. cerevisiae deletion strains, locus YPL051W, strain arl3, hits give low values 0.952 | S. cerevisiae deletion strains, locus YPL055C, strain LGE1, hits give low values 0.945 | S. cerevisiae deletion strains, locus YPL078C, strain atp4, hits give low values 0.966 | S. cerevisiae deletion strains, locus YPL106C, strain sse1, hits give low values 0.978 | S. cerevisiae deletion strains, locus YPL240C, strain hsp82, hits give low values 0.982 | S. cerevisiae deletion strains, locus YPL256C, strain CLN2, hits give low values 1.01 | S. cerevisiae deletion strains, locus YPR119W, strain clb2, hits give low values 0.995 | S. cerevisiae deletion strains, locus YPR141C, strain kar3, hits give low values 1 | S. cerevisiae deletion strains, locus YPR163C, strain tif3, hits give low values 0.975 | S. cerevisiae deletion strains, locus YPR167C, strain met16, hits give low values 0.956 | S. cerevisiae strains, strain wild type, hits give low values 0.922
active: S. cerevisiae deletion strains, locus YJR043C, strain POL32, hits give low values 0.847 | S. cerevisiae deletion strains, locus YKR001C, strain vps1, hits give low values 0.723 | S. cerevisiae deletion strains, locus YLR113W, strain HOG1, hits give low values 0.854 | S. cerevisiae deletion strains, locus YLR262C, strain YPT6 (second series), hits give low values 0.781 | S. cerevisiae deletion strains, locus YMR307W, strain GAS1, hits give low values 0.549 | S. cerevisiae deletion strains, locus YOR184W, strain ser1, hits give low values 0.829 | S. cerevisiae deletion strains, strain wtn01, hits give low values 0.891

From PubChem BioAssay AID1159580 (chemical genetic matrix, 2015)
